AmpC detergent – qHTS Inhibitors of AmpC Beta-Lactamase (assay with detergent) | P00811 | AID 485294, 2010 | AmpC hydrolysis of nitrocefin, absorbance 480 nm, 0.01% Triton | 370,000 tested, 0.041% active | Potency, µM (doses to about 114 µM), for the others: at the highest dose activity change, negative = inhibition, usual class: inhibitors;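 further: potency means the concentration at half of the fitted maximal effect; 0% = no-compound wells and -100% = no-enzyme wells; nearly all actives have a fitted effect of over 25% in size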
Target sequence (P00811 whole entry, looked up): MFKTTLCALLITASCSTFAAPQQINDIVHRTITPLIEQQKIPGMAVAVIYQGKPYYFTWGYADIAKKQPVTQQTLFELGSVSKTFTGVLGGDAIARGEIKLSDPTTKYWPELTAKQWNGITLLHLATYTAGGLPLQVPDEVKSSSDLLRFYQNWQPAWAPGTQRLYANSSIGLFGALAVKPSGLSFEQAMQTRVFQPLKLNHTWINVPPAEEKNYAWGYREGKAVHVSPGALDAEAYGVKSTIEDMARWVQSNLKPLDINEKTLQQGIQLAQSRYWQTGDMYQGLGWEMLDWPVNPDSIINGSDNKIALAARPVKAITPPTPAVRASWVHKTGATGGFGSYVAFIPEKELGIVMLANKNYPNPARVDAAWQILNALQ
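AmpC (5.3 nM in the dispensed reagent) in 20 mM phosphate pH 7.0 with 0.01% (detergent screen) or 0.0001% Triton X-100 was preincubated with compounds for 15 min at room temperature. Nitrocefin was then added from an 800 uM solution, and hydrolysis was followed at 480 nm.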
HCMV inh – qHTS Assay for inhibitors of the human cytomegalovirus (HCMV); 410,000 tested, 4.5% active; activity change, negative = inhibition, % at 57.5 µM; HFF cells, HCMV-luciferase reporter, 72 h; active compounds read low; in the data active means activity change below about -60%; inconclusive means no clear call, values can overlap the other calls; inactive means above about -39%
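Luciferase read-out from HCMV-luciferase-infected HFFs (MOI 1 PFU/cell) 72 h post infection at 37C; compounds added after 16 h cell attachment; activity normalized between buffer-only basal and Salinomycin (10uM) inhibitor controls.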
FMDV antiviral – High Throughput Screening for Foot and Mouth Disease Virus Antivirals; FMDV antiviral cell-based qHTS; Potency, µM (doses to about 57.9 µM), for the others: at the top dose activity change, negative = inhibition, usual class: inhibitors; 410,000 tested, 1.2% active; calls by dose curve; tested in HEK293T cells; further: read-out not given here; potency means the concentration at half of the fitted maximal effect; nearly all actives have a fitted effect of over 45% in size
HCV inhibitor – qHTS Assay for Inhibitors of Hepatitis C Virus (HCV); Huh7.5.1 HCVcc-Cre infection, luciferase reporter, 44 h; Potency, µM (top dose mostly 41.8 µM), for inactives: at the top dose activity change, negative = inhibition, usual class: inhibitors; 340,000 tested, 3.4% active; further: potency means the concentration at half of the fitted maximal effect
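HCVcc-Cre virus at an moi near 0.5 was added right after compound to cells cultured 4 h from seeding (1,000 cells/well). Luciferase activity was determined 44 h later, 15 min after substrate addition at RT.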
AmpC inh no detg – qHTS Inhibitors of AmpC Beta-Lactamase (assay without detergent); P00811; AmpC nitrocefin hydrolysis, absorbance 480 nm, 0.0001% Triton; Potency, µM (highest dose often 57.1 µM), inactives show at the top dose activity change, negative = inhibition, actives largely listed as inhibitors; 330,000 tested, 0.52% active;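 further: potency means the concentration at half of the fitted maximal effect; plate controls were no compound for no effect and no enzyme for full effect; nearly all actives have a fitted effect of over 20% in size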
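20 mM phosphate pH 7.0 + 0.01% (detergent screen) or 0.0001% Triton X-100; 5.3 nM AmpC reagent; cpd preinc 15 min RT; nitrocefin (800 uM stock) to start; A480 q20 s × 4 min; Activity was normalised to no-enzyme and no-compound control wells.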
Numbers without * were called inactive; ? = inconclusive; / = no result given; [ ] = dose if it differs, or a comment. Rows were chosen to be rich in hits. Some 7.3% of all compounds tested hit in one or more screens of this group. Unless noted, the call rests on the fitted dose curve; in most records, active means well fitted curve in the direction sought with a large enough effect; inconclusive means small, poorly fitted or top-dose-only effect, or another doubt; inactive means no such curve, though single readings can be large; an effect the other way counts as inactive or inconclusive. Unless noted, on the % scale 0 is the no-effect control and ±100 the full control effect.

SMILES	AmpC detergent	HCMV inh	FMDV antiviral	HCV inhibitor	AmpC inh no detg
CCOc1cccc(CN2CCC(n3cc(C(=O)N4CCCCC4)nn3)CC2)c1O	/	/	-6%	/	/
CC(C)C[C@@H]1COc2cccc(NCCO)c2S(=O)(=O)N1	/	4	/	/	/
CCOc1ccc(N(CC(=O)NC(C)C)C(=O)CCC(=O)Nc2ccccn2)cc1	-3%	-10	-3%	7%	16%
COc1ccccc1CN(C)C(=O)c1cccc(S(=O)(=O)N2CCCC2)c1	-12%	24	40%	-8%	4%
CC(=O)NC(=S)Nc1ccc2oc(=O)ccc2c1	-6%	-22	28%	-11%	-6%
Cc1nc(-c2ccc(NC(=O)CC(C)C)cc2)cs1	2%	-76*	18%	-21%	-24%
O=C(c1ccc2c(=O)n3c(nc2c1)CCCCC3)N1CCN(C(c2ccccc2)c2ccccc2)CC1	-1%	-65*	-21%	?	140%
Cc1ccc2c(c1)N(C(=O)NCc1ccccc1)CCO2	15%	-1	-10%	/	/
FC(F)(F)c1cc(CCN2CCNC[C@@H]2CC2CCCCC2)cc(C(F)(F)F)c1	/	-99*	0%	?	184%
O=C(c1ccccc1)c1ccc(Oc2ccc(C(=O)O)c(C(=O)O)c2)cc1	-15%	23	-13%	4%	-37%
COc1ccccc1N1CCN(C(=O)C2CCCN(S(=O)(=O)c3ccc(C)cc3)C2)CC1 (stereo not drawn)	?	0	?	?	152%
O=C(CN1CCN(CCN2C(=O)c3cccc4cccc(c34)C2=O)CC1)c1ccc(Cl)cc1	-11%	/	/	?	45%
Cc1cccc(N2CCc3c2nc2ccc(Br)cc2c3N)c1	?	?	/	10µM*	-37%
CCCC(=O)C1=C(c2cccc(OC)c2)N(C(=O)CCC)n2c(C)nnc2S1	4%	-95*	-17%	/	/
CCC(c1nnnn1-c1ccc2c(c1)OCCO2)N1CCN(c2ccccn2)CC1 (stereo not drawn)	/	-13	-19%	/	/
Cc1ccsc1C(=O)NCCC(c1ccccc1)c1ccccc1	-7%	13	-8%	-10%	-32%
COc1ccccc1N(CC(=O)N/N=C/c1ccc(OCC(=O)NCc2ccco2)cc1)S(=O)(=O)c1ccc(C)cc1	-15%	/	-25%	5µM*	-5%
Cc1ccc(C)c(S(=O)(=O)NCCC(=O)N2CCCC(C(N)=O)C2)c1 (stereo not drawn)	1%	-83*	0%	6%	-19%
COc1ccc2nc3sc(C(=O)N4CCN(c5ccccc5)CC4)cc3cc2c1	15%	-4	21%	/	/
Cc1ccc2c(c1)c1nc3ccccc3nc1n2CCN1CCOCC1	-7%	-14	5%	13µM*	-1%
COc1ccc(-c2sc3ccc(N4CCOCC4)cc3c2C#CCCO)cc1	/	37	?	4µM*	172%
CCc1cccc(NC(=O)c2ccc3c(=O)n4c(nc3c2)CCCCC4)c1	4%	-17	-29%	13µM*	34%
Cc1nn(-c2ccccc2)c(C)c1NC(=O)COC(=O)c1ccc(NC(=O)CC#N)cc1	/	-68*	-30%	1%	/
COc1ccc(C(=O)N/N=C/c2ccc(OC(=O)c3cccc4ccccc34)c([N+](=O)[O-])c2)cc1	-8%	-11	-19%	?	28µM*
C/C(=N\NC(=O)c1ccc(Cl)cc1)c1ccccn1	3%	-101*	?	3.2µM*	-5%
SMILES	AmpC detergent	HCMV inh	FMDV antiviral	HCV inhibitor	AmpC inh no detg
Cc1[nH]n(-c2ccccc2)c(=O)c1C(C[N+](=O)[O-])c1ccc(Br)cc1 (stereo not drawn)	2%	-104*	?	-8%	-51%
Cc1cc(C(=O)NC2CCCc3c2cnn3-c2ccc(C)c(C)c2)no1 (stereo not drawn)	1%	-30	?	?	47%
COc1ccc(CCNC(=O)C2CCCN(S(=O)(=O)c3ccc(F)cc3)C2)cc1 (stereo not drawn)	-1%	-34	?	?	15%
CN(C)CCNc1nc(Oc2ccccc2)c2sccc2n1	/	-26	-13%	/	/
O=C1c2cccc3cccc(c23)C(=O)C1(O)O	/	-69*	22µM*	-26%	/
Cn1cncc1C#Cc1ccc2cc(CCO)oc(=O)c2c1	4%	-7	14%	4%	-11%
COc1ccc(N2CC(C(=O)Nc3nnc(SCC(=O)NCc4ccco4)s3)CC2=O)cc1 (stereo not drawn)	-15%	15	-13%	11%	-18%
Cc1c(C(=O)Nc2ccc(F)c(F)c2)oc2ccc(S(=O)(=O)N3CCC4(CC3)OCCO4)cc12	2%	1	-23%	/	/
CC(C)(Oc1ccc(Cl)cc1)C(=O)Nc1ccc2oc(=O)ccc2c1	-2%	-66*	-22%	/	-8%
COc1cccc(NC(=O)CSc2nc3n[nH]c(C)c3c(=N)n2-c2cccc(OC)c2)c1	1%	57	-19%	10µM*	62%
COCC(=O)NC1CC2CCC(C1)N2C(=S)Nc1ccccc1C(=O)OC (stereo not drawn)	0%	-83*	-11%	3%	27%
CCCCCCCCCCCCCCCC[n+]1ccc(C(N)=O)cc1	-23%	-86*	?	7%	59%
COc1ccc(N2CCN(Cc3nc4c(c(=O)[nH]c(=O)n4C)n3Cc3ccccc3F)CC2)cc1	7%	-10	-15%	/	/
O=C(Nc1ncc(Cc2ccc(SC(F)F)cc2)s1)c1ccc(OC(F)F)cc1	-11%	-86*	?	?	-60%
C[C@H](C[C@H](N)C(=O)O)C(=O)O	/	/	-19%	/	/
COc1ccc(CCNCC(=O)Nc2ccc(C)c(S(=O)(=O)N(C)C)c2)cc1	-12%	-23	-16%	?	-11%[11.4 µM]
N#C[C@@H](c1ccccc1)C1CCN(S(=O)(=O)CCCCl)CC1	/	-3	/	/	/
O=C(Nc1ccccc1C(F)(F)F)c1ccc(F)c(S(=O)(=O)N2CCOCC2)c1	-13%	-8	/	12%	7%
CCOC(=O)N1CCN(C(=S)NC(=O)c2ccc(F)c(F)c2)CC1	3%	-89*	30%	26%	2%
COc1ccc(C(=O)N2CCCC2(C#N)c2ccccc2)cc1[N+](=O)[O-] (stereo not drawn)	2%	69	?	14µM*	-27%
